# Key:
# Assay in all cases: DAPPL (digital affinity profiling via proximity ligation, sequencing); 10 mM Tris-HCl pH 7.5, 50 mM NaCl, 1 mM DTT, 4% glycerol, room temperature, 30 min; GST-TFs on glutathione beads, 16-mer random dsDNA library, 0.1% formaldehyde crosslink after washing; high values mean tight binding
# FEV = molecular target: T1, FEV (Homo sapiens, UniProt Q99581 1-238); conditions: protein: recombinant; tags: N-terminal GST; dsDNA, one strand shown
# T1 sequence: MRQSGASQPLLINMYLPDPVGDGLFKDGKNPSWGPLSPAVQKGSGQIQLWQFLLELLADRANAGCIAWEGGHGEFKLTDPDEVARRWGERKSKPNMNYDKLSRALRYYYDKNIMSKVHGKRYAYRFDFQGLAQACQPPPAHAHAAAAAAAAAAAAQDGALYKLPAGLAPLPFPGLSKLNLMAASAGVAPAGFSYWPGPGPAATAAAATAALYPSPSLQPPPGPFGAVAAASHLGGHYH
# Outline: (§1)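 Binding signal is given per hexamer as its read frequency for a factor divided by its frequency in the tag-only sample. GST-fused human transcription factors were expressed in yeast, captured on glutathione beads, barcoded with DNA and pooled with that sample, then incubated with 200 nmole of a 16-mer random double-stranded DNA library in Tris/NaCl/DTT/glycerol buffer for 30 min at room temperature. The pools were then washed, crosslinked, proximity-ligated, amplified by PCR and sequenced on an Illumina NextSeq500.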
# ETV5 = ETV5 (Homo sapiens, UniProt P41161 1-510); conditions: protein: recombinant; tags: N-terminal GST; dsDNA, one strand shown
# Chain of ETV5 (P41161 whole entry): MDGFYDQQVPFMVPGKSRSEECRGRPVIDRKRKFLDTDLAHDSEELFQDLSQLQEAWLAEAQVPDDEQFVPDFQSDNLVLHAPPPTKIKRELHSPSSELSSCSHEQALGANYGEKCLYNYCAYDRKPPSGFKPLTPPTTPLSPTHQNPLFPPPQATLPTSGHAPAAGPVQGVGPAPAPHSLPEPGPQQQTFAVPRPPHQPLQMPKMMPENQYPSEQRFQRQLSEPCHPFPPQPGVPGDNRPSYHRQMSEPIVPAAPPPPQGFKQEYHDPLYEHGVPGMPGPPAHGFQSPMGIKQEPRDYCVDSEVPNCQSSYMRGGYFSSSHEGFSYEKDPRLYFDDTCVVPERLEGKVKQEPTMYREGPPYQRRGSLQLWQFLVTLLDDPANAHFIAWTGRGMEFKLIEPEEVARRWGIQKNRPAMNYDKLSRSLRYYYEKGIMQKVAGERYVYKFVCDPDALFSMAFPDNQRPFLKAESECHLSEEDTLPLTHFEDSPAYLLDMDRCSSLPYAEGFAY
# Outline: as §1
# HSF1 = HSF1 (Homo sapiens, UniProt Q00613 1-529); conditions: protein: recombinant; tags: N-terminal GST; chain copies: 3; dsDNA, one strand shown
# Chain of HSF1 (Q00613 whole entry): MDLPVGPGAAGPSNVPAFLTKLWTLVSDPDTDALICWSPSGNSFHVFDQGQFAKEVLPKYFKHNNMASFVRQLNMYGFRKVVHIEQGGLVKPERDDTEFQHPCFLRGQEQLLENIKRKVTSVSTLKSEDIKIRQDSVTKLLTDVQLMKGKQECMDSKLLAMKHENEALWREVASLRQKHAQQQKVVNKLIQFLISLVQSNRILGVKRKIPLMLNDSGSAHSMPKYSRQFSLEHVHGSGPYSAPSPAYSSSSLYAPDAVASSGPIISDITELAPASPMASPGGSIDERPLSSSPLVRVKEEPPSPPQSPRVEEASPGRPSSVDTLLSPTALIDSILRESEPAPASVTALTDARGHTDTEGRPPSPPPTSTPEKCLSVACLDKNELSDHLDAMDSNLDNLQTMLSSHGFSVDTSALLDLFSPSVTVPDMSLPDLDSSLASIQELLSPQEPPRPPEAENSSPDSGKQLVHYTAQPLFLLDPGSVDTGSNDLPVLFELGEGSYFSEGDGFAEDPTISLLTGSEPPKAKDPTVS
# Outline: as §1
# SPIC = molecular target: T2, SPIC (Homo sapiens, UniProt Q8N5J4 1-248); conditions: protein: recombinant; tags: N-terminal GST; dsDNA, one strand shown
# T2 sequence: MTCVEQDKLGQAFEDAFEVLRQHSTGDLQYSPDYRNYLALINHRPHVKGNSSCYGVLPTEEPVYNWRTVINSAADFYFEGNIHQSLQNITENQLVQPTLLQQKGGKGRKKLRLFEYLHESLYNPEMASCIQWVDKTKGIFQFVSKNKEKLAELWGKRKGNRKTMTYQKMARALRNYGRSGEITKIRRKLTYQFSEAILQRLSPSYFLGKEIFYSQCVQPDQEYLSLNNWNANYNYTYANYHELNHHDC
# Outline: as §1
# ELF4 = ELF4 (Homo sapiens, UniProt Q99607 1-663); conditions: protein: recombinant; tags: N-terminal GST; dsDNA, one strand shown
# Chain of ELF4 (Q99607 whole entry): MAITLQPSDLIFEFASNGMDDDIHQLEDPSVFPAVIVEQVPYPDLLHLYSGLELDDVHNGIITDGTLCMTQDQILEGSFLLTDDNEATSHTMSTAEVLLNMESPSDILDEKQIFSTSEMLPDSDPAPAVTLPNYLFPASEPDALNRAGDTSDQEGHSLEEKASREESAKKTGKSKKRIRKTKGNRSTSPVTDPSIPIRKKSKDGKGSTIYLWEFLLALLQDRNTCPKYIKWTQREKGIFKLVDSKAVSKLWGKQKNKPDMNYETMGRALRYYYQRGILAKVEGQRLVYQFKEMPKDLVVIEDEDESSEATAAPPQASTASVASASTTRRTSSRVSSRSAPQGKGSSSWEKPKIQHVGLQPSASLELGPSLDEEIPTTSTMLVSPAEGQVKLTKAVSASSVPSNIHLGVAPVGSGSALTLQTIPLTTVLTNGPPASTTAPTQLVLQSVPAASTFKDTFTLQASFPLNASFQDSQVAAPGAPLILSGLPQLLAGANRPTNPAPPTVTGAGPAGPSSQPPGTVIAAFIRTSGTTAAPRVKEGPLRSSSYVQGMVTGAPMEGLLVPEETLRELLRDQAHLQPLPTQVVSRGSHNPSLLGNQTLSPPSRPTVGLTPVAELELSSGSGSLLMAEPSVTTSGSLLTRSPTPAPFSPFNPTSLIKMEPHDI
# Outline: as §1
# ELK4 = molecular target: T3, ELK4 (Homo sapiens, UniProt P28324-2 1-405); conditions: protein: recombinant; tags: N-terminal GST; dsDNA, one strand shown
# T3 sequence: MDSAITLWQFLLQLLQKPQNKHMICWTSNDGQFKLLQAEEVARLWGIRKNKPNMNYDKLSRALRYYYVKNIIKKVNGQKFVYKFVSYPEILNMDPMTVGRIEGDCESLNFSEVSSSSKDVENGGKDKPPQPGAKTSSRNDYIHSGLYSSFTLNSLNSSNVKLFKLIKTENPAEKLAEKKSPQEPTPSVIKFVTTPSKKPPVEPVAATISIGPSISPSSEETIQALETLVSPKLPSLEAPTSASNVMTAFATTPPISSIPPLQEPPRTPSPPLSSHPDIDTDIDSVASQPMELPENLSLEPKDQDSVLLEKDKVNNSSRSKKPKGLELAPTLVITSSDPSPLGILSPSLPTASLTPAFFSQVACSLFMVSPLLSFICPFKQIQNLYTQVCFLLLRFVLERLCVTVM
# Outline: as §1
# ETV2 = molecular target: T4, ETV2 (Homo sapiens, UniProt O00321 1-342); conditions: protein: recombinant; tags: N-terminal GST; dsDNA, one strand shown
# T4 sequence: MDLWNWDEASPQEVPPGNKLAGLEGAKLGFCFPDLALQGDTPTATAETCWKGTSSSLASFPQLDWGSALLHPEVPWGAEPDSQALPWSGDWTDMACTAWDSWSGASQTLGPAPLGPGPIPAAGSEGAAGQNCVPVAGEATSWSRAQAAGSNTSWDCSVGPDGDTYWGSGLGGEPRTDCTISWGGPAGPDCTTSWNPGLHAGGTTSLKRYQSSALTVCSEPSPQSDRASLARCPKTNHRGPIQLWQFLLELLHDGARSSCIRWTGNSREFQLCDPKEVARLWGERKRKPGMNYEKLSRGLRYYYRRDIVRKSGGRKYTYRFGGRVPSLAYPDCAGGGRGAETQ
# Outline: as §1
# ELF3 = molecular target: T5, ELF3 (Homo sapiens, UniProt P78545 1-371); conditions: protein: recombinant; tags: N-terminal GST; dsDNA, one strand shown
# T5 sequence: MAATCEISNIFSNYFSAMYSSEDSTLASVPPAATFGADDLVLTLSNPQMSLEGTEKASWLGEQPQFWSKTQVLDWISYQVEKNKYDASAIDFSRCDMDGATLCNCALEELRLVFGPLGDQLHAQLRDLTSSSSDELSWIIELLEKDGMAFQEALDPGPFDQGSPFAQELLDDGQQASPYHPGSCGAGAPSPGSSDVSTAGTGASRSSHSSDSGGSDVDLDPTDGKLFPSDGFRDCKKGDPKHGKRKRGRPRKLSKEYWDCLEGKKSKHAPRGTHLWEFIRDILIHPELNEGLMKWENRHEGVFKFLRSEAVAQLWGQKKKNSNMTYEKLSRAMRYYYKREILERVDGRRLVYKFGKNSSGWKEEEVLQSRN
# Outline: as §1
# CRX = CRX (Homo sapiens, UniProt O43186 1-299); conditions: protein: recombinant; tags: N-terminal GST; dsDNA, one strand shown
# Chain of CRX (O43186 whole entry): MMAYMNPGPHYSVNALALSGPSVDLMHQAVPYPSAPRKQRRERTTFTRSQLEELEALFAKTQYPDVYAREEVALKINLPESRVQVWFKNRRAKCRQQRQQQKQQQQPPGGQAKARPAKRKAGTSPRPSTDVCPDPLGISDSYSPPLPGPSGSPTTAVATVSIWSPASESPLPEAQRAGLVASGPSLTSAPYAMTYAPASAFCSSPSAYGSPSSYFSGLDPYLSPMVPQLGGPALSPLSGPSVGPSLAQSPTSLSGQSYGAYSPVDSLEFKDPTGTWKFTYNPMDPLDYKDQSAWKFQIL
# Outline: as §1
# ETV1 = ETV1 (Homo sapiens, UniProt P50549 1-477); conditions: protein: recombinant; tags: N-terminal GST; dsDNA, one strand shown
# Chain of ETV1 (P50549 whole entry): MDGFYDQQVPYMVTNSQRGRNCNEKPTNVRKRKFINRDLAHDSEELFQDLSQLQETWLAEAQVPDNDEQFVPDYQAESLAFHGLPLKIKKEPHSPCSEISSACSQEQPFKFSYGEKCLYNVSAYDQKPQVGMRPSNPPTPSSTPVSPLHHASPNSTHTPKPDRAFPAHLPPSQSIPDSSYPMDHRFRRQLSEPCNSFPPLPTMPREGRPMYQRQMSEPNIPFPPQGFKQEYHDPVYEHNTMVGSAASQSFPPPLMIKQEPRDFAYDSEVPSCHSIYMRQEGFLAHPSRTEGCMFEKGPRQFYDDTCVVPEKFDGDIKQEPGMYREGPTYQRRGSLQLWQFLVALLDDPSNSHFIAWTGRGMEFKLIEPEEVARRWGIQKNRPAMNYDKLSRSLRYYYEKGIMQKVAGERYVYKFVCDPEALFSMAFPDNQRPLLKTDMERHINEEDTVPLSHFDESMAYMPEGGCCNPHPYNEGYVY
# Outline: as §1
# ERF = molecular target: T6, ERF (Homo sapiens, UniProt P50548 1-548); conditions: protein: recombinant; tags: N-terminal GST; dsDNA, one strand shown
# T6 sequence: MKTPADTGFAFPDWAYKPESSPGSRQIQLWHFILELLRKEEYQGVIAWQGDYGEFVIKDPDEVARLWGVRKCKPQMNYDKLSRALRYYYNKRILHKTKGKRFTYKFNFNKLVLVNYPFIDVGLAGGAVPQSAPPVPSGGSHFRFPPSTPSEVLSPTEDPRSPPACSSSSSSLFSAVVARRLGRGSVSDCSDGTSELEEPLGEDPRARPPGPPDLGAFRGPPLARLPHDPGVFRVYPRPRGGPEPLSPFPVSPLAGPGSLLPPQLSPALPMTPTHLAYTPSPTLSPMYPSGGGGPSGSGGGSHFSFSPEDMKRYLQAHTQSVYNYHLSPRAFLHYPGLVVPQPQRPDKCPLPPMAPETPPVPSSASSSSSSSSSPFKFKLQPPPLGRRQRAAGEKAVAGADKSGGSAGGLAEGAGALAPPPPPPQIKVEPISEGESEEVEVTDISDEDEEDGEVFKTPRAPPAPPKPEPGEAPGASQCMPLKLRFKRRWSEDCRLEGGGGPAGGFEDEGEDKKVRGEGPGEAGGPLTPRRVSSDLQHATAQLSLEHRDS
# Outline: as §1
# ETV3L = molecular target: T7, ETV3L (Homo sapiens, UniProt Q6ZN32 1-361); conditions: protein: recombinant; tags: N-terminal GST; dsDNA, one strand shown
# T7 sequence: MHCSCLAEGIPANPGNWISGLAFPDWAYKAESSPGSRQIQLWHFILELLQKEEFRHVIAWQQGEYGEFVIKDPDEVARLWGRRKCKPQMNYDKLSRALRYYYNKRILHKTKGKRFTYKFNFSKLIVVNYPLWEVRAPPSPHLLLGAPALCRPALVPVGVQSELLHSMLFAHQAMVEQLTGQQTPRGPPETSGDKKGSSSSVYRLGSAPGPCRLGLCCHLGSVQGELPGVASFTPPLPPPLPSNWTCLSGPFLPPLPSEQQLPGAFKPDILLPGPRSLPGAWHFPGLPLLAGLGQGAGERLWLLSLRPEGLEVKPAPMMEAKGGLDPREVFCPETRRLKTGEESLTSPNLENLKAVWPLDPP
# Outline: as §1
# ETS2 = molecular target: T8, ETS2 (Homo sapiens, UniProt P15036 1-469); conditions: protein: recombinant; tags: N-terminal GST; dsDNA, one strand shown
# T8 sequence: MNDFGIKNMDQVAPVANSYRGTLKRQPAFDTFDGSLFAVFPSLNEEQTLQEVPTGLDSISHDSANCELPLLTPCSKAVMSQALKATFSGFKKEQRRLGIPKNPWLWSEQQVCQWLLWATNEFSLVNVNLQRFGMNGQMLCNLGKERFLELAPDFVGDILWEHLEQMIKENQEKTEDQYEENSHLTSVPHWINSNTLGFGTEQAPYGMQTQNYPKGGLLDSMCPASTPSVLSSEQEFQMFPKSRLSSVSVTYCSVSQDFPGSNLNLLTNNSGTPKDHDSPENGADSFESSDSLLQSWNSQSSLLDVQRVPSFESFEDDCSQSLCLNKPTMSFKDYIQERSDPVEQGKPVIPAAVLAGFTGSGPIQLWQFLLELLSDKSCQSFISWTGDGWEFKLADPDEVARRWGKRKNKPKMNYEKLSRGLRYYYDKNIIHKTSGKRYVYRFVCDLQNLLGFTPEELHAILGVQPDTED
# Outline: as §1
# SPDEF = molecular target: T9, SPDEF (Homo sapiens, UniProt O95238 1-335); conditions: protein: recombinant; tags: N-terminal GST; dsDNA, one strand shown
# T9 sequence: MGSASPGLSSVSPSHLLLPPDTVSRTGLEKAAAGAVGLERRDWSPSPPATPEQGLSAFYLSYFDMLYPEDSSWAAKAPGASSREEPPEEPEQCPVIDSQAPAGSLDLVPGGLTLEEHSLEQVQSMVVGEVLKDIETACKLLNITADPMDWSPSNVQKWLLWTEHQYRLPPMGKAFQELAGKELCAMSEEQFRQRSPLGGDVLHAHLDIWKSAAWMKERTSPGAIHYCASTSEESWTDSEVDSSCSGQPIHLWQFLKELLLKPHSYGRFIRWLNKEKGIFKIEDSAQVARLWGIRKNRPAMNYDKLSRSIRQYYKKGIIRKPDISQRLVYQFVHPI
# Outline: as §1
# ETV7 = molecular target: T10, ETV7 (Homo sapiens, UniProt Q9Y603 1-341); conditions: protein: recombinant; tags: N-terminal GST; dsDNA, one strand shown
# T10 sequence: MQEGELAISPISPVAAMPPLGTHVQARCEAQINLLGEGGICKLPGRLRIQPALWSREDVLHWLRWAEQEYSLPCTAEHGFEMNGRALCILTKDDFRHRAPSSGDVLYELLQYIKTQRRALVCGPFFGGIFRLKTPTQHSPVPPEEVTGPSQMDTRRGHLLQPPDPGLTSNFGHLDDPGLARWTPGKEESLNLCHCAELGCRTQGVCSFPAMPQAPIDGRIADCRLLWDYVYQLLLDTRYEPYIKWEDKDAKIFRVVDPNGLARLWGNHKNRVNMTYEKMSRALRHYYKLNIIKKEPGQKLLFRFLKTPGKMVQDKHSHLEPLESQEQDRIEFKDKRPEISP
# Outline: as §1
# ELF5 = molecular target: T11, ELF5 (Homo sapiens, UniProt Q9UKW6-2 1-255); conditions: protein: recombinant; tags: N-terminal GST; dsDNA, one strand shown
# T11 sequence: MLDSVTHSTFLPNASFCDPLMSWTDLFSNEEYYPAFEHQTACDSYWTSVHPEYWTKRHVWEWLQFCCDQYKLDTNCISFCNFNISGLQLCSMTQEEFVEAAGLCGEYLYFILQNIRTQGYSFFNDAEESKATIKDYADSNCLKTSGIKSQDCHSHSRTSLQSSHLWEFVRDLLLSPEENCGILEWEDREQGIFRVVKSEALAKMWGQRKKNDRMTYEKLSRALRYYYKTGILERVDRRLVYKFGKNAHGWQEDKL
# Outline: as §1
# ETV3 = molecular target: T12, ETV3 (Homo sapiens, UniProt P41162-2 1-143); conditions: protein: recombinant; tags: N-terminal GST; dsDNA, one strand shown
# T12 sequence: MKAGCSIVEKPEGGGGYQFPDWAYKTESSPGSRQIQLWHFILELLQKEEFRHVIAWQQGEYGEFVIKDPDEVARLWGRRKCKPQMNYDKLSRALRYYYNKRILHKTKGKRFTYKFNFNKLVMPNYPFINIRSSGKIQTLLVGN
# Outline: as §1
# ETV6 = ETV6 (Homo sapiens, UniProt P41212 1-452); conditions: protein: recombinant; tags: N-terminal GST; dsDNA, one strand shown
# Chain of ETV6 (P41212 whole entry): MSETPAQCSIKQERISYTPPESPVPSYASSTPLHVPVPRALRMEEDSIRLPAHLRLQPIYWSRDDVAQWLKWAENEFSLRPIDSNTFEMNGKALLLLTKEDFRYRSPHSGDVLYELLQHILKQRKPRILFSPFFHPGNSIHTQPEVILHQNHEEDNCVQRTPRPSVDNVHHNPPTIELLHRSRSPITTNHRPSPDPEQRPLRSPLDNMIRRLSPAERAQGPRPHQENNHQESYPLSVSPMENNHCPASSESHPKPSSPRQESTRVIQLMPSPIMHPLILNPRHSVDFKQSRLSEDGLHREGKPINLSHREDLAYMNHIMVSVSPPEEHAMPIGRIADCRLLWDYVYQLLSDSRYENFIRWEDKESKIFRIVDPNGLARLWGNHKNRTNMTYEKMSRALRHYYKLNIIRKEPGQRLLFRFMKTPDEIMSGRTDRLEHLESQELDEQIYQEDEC
# Outline: as §1
sequence,measurement,setting,value
TAACAT,binding signal,FEV,"1.32 fold enrichment (6-mer frequency, TF over GST control)"
same,binding signal,ETV5,"1.36 fold enrichment (6-mer frequency, TF over GST control)"
same,binding signal,HSF1,"1.29 fold enrichment (6-mer frequency, TF over GST control)"
same,binding signal,SPIC,"1.46 fold enrichment (6-mer frequency, TF over GST control)"
same,binding signal,ELF4,"1.37 fold enrichment (6-mer frequency, TF over GST control)"
same,binding signal,ELK4,"1.29 fold enrichment (6-mer frequency, TF over GST control)"
same,binding signal,ETV2,"1.39 fold enrichment (6-mer frequency, TF over GST control)"
same,binding signal,ELF3,"1.5 fold enrichment (6-mer frequency, TF over GST control)"
same,binding signal,CRX,"1.57 fold enrichment (6-mer frequency, TF over GST control)"
same,binding signal,ETV1,"1.37 fold enrichment (6-mer frequency, TF over GST control)"
same,binding signal,ERF,"1.33 fold enrichment (6-mer frequency, TF over GST control)"
same,binding signal,ETV3L,"1.32 fold enrichment (6-mer frequency, TF over GST control)"
same,binding signal,ETS2,"1.28 fold enrichment (6-mer frequency, TF over GST control)"
same,binding signal,SPDEF,"1.34 fold enrichment (6-mer frequency, TF over GST control)"
same,binding signal,ETV7,"1.3 fold enrichment (6-mer frequency, TF over GST control)"
same,binding signal,ELF5,"1.35 fold enrichment (6-mer frequency, TF over GST control)"
same,binding signal,ETV3,"1.26 fold enrichment (6-mer frequency, TF over GST control)"
same,binding signal,ETV6,"1.4 fold enrichment (6-mer frequency, TF over GST control)"
